Bioassay records deposited in PubChem BioAssay by several laboratories.
The list is not random: actives were taken first. Their share in the collection is about 4.8%.
CSC inhib: cancer stem cell viability inhibitors, primary screen, luminescence | cancer stem cell-like cells viability | actives 1.1% (n = 300,000) | inhibition, % at 7.5 µM; in the data active = inhibition above about 75%; inconclusive = no clear call, values can overlap the other calls; tested in HMLE shEcad cells
MPTP inh: mitochondrial permeability transition pore inhibitors, primary screen, biochemical, isolated mouse mitochondria, absorbance; Ca2+ swelling absorbance, 30 min; inhibition, % at 10 µM; actives 1.4% (n = 360,000); AID 602449, 2012;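 active = inhibition of 50% or more, scaled per plate between neutral and stimulator controls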;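 also: 0% = DMSO wells given calcium and 100% = 1 mM EGTA wells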
Calb FLC: C. albicans growth inhibition with fluconazole, primary screen, CaCi-2 strain, Alamar Blue fluorescence. growth inhibition, % (no concentration beside the values). actives 0.57% (n = 300,000). C. albicans CaCi-2 (fluconazole-resistant clinical isolate) + fluconazole, 48 h;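 active = growth inhibition above about 58% in most replicates, limit read from the data, passing the limit was not always enough; inconclusive = exactly half the replicates above a set limit; inactive = most replicates below a set limit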;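 also: all wells also contain fluconazole at 8 µg/ml as a sub-toxic cotreatment; 0% = median of DMSO wells and 100% = median of geldanamycin control wells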
Beta cell apopt: inhibitors of cytokine-induced beta cell apoptosis, primary screen, luminescence | protection from apoptosis, % (no concentration beside the values) | INS-1E cytokine-induced death, ATP luminescence, 48 h; percent of positive-control rescue, neutral wells zero | AID 435005, 2010 | actives 0.8% (n = 300,000);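 active = Every replicate reaches about 75%, or at least half do and their mean reaches it too, limit read from the data; inconclusive = At least half of replicates reach the limit but their mean does not; inactive = Under half of replicates reach the limit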;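 also: 0% = cytokine-treated negative control wells and 100% = positive control rescue; higher means more ATP so stronger rescue from cytokine killing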
Mdm2 MdmX PPI: inhibitors of human Mdm2-MdmX association, primary screen, cell-based, luminescence, split luciferase, SaOS-2, uHTS; actives 3% (n = 330,000); SaOS-2 split-luciferase Mdm2/MdmX complementation; Protein Mdm4 (Homo sapiens) + E3 ubiquitin-protein ligase Mdm2 (Homo sapiens), …; AID 485346, 2010; inhibition, % at 8 µM;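 active = inhibition of at least 50% at 8 µM in the primary screen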
Target sequence (O15151 whole entry, looked up): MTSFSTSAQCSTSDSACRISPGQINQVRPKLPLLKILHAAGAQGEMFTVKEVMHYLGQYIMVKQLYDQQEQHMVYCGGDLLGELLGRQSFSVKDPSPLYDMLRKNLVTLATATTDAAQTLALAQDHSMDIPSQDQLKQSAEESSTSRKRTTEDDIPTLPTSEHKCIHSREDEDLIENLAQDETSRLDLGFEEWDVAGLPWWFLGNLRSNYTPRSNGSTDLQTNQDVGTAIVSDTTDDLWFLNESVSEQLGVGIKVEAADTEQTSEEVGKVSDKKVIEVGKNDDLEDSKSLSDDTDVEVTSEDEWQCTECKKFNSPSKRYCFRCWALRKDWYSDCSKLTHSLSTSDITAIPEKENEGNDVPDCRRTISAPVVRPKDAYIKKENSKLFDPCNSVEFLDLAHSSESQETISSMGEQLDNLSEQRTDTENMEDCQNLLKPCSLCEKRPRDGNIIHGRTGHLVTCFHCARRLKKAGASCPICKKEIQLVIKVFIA
Target sequence (Q00987 whole entry, looked up): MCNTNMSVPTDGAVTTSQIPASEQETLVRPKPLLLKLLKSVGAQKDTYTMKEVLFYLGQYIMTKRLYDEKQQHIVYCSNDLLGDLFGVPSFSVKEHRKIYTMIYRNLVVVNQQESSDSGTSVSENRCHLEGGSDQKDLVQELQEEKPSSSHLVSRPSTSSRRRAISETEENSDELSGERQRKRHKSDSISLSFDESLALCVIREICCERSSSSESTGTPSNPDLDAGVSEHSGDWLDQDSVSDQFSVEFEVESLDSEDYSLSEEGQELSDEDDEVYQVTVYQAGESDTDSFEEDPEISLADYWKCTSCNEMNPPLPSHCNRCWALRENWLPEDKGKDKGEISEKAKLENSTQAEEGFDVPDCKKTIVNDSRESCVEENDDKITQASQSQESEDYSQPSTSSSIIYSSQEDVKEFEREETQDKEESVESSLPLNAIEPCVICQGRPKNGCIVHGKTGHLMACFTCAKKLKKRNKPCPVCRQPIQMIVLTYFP
Rh123 counter: fluorescence retest of MPTP screen hits in isolated mitochondria, single concentration; shares compounds with MPTP inh; membrane potential, Rhodamine 123 fluorescence; inhibition, % at 10 µM; actives 78% (n = 5,000); in the data active = inhibition above about 22%;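 also: 0% = DMSO vehicle and 100% = positive control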
The depositor's hits bear a star; ? = inconclusive; . = not tested or not shown.

SMILES	CSC inhib	MPTP inh	Calb FLC	Beta cell apopt	Mdm2 MdmX PPI	Rh123 counter
Cc1ccc(S(=O)(=O)N/N=C/c2cc([N+](=O)[O-])ccc2O)cc1[N+](=O)[O-]	13	72*	-3	2	9	60*
CC(=O)C1CCC2C3CC=C4CC(SC(=N)N)CCC4(C)C3CCC12C (stereo not given)	.	80*	.	.	.	24*
COc1ccc(NS(=O)(=O)c2ccc3c(c2)Cc2ccccc2-3)cn1	15	84*	2	3	28	87*
Cc1cccc(NC(=S)NCC(C)CSc2ccc(Cl)cc2)c1 (stereo not given)	?	89*	19	14	-9	94*
CC(Sc1nncs1)C(=O)Nc1ccc(S(=O)(=O)Nc2ncccn2)cc1 (stereo not given)	-29	-2	.	-3	22	.
O=NN(C(=O)NCc1cccnc1)C1CCCCC1	.	-1	.	.	.	.
Cc1cc(Cl)c(S(=O)(=O)N2CCSCC2)cc1OCC(=O)NC1CCCCC1	-22	86*	-30	32	23	85*
O=C(/C=C/c1cccc([N+](=O)[O-])c1)NCCSCc1ccc(Cl)cc1Cl	32	67*	-7	3	-19	73*
Cc1ccccc1OCC(=O)O/N=C(\N)Cc1cccs1	.	2	-7	.	-4	.
Nc1sccc1C(=O)NCCN1CCOCC1	.	0	.	.	.	.
COc1ccc(Cc2n[nH]c(=S)n2NC(=O)Nc2ccc(Cl)c(Cl)c2)cc1	40	92*	-3	10	-13	90*
COc1ccc(NS(=O)(=O)c2ccc3oc(SCc4ccc(F)cc4)nc3c2)cc1	72	60*	35	25	22	50*
N#C/C(=C\Nc1ccccc1O)c1nc2ccccc2o1	49	77*	-9	8	.	78*
c1ccc(OCCCCn2cnc3ccccc32)cc1	-8	0	25	3	18	.
Cc1ccc(NC(=O)Nc2ccc(F)c(Cl)c2)cc1	12	96*	5	19	-21	88*
O=C(CNc1cccc(C(F)(F)F)c1)N/N=C/c1ccccc1C(=O)O	-3	1	-18	-6	-4	.
COC(=O)/C=C1\OC(C2CC2)c2ccccc21 (stereo not given)	.	-1	.	.	.	.
O=C(Nc1ccc(Cl)cc1)Nc1ccccc1NS(=O)(=O)c1cccs1	35	82*	15	-3	21	83*
CO[C@H]1CN(C)C(=O)c2ccc(NC(=O)NC(C)C)cc2OC[C@H](C)NC[C@H]1C	.	-2	.	.	.	.
O=C(O)c1ccc(S(=O)(=O)N2CCCc3ccccc32)cc1	5	0	20	3	10	.
O=c1[nH]c(CN2CCCCC2)ccc1O	.	0	.	.	.	.
C=CC[n+]1c(-c2ccc(OCC)cc2)csc1NNC(=O)Nc1ccccc1	?	66*	7	99*	10	79*
Cc1ccc(C(=O)NCCc2ccncc2)cc1	-14	-2	3	-4	-26	.
CC1Oc2ccc(C#N)cc2N(Cc2cccc(F)c2)C1=O (stereo not given)	.	-2	.	.	.	.
O=C(Nc1ccc(F)cc1)Nc1nnc(Cc2ccccc2F)s1	.	58*	7	.	31	77*
SMILES	CSC inhib	MPTP inh	Calb FLC	Beta cell apopt	Mdm2 MdmX PPI	Rh123 counter
Cc1ccc(CC2(c3ccccc3)NC(=O)NC2=O)cc1 (stereo not given)	.	-2	.	.	.	.
CC[C@]1(c2ccccc2C)ON(c2ccccc2C(F)(F)F)C1=O	18	1	.	8	47	.
COC(=O)c1cc(NC(=O)c2cc(-c3ccc(Cl)cc3)oc2C(F)(F)F)ccc1N1CCOCC1	40	76*	2	0	43	80*
Cc1nnsc1C(=O)NC(=O)Nc1ccc(F)c(Cl)c1	-3	59*	0	-1	12	76*
COc1ccc(C(NC(=O)C2CCN(Cc3ccc(Oc4ccccc4)cc3)CC2)c2ccccn2)cc1 (stereo not given)	.	0	.	.	.	.
Cc1nc2c3ccccc3n(CCN3CCCCC3)c2s1	-3	.	15	7	8	.
CC(C)c1ccc(/C=N/NC(=O)c2ccccn2)cc1	?	1	5	5	-64	.
CC(c1ccccc1C(O)c1ccccc1)N(C)C (stereo not given)	-1	1	2	-1	29	.
CCOC(=O)c1cnc(SCC(=O)Nc2cc(OC)ccc2OC)nc1N	-7	86*	8	28	19	69*
CCCCNC(=O)c1nc(-c2cccnc2)oc1-c1ccc(OC(F)(F)F)cc1	.	1	.	.	.	.
COc1ccc(CNC(=S)Nc2cccc(Cl)c2)cc1	-1	75*	2	.	29	100*
COC(=O)c1cccc(NS(=O)(=O)c2ccc(OC)c(OC)c2)c1C	4	56*	-5	13	19	21*
CC(=O)Nc1c(C)nn(-c2ccc([N+](=O)[O-])cc2)c1C	1	0	-15	-5	13	.
CCn1c(C)nc2cc(C(N)=O)ccc21	2	0	-2	-2	-39	.
COCCN1C[C@@H](CO)O[C@@H](n2cnc3c(NC4CCCC4)ncnc32)C1	.	0	.	.	.	.
CN(C)CCCNC(=S)Nc1ccc(-c2ccccc2)cc1	-20	1	?	-8	-9	.
CC(=O)Nc1ccc(Oc2nc(C(F)(F)F)nc3ccccc23)cc1	8	0	10	-1	4	.
CC1Sc2ccc(S(=O)(=O)N3CCC(C(=O)Nc4ccc(Cl)cc4)CC3)cc2NC1=O (stereo not given)	-14	99*	-6	113*	39	100*
CC1Oc2ccc(C#N)cc2N(Cc2ccc(F)cc2)C1=O (stereo not given)	.	1	.	.	.	.
Cc1cc(C(=O)OCC(=O)N2CCc3ccccc32)ccc1[N+](=O)[O-]	.	-1	.	3	17	.
CCc1nc2c(OCc3c(C)noc3C)cccn2c1N(C=O)Cc1ccc(OC)cc1	.	-2	.	.	.	.
Cc1csc(NC(=O)CCCNC(=O)c2ccc(Cl)cc2)n1	.	0	.	1	23	.
O=C1NC[C@H](CCCCN2C[C@H](Cc3ccc(O)cc3)N(Cc3ccccc3)C(=O)C2=O)N(CCc2ccc(O)cc2)C1=O	.	0	.	.	.	.
COc1ccc(NC(=O)CSc2nc3sc(C)cc3c(=O)n2C)c(OC)c1	24	2	14	10	32	.
S=C(NCCSCc1ccccc1Cl)Nc1ccccc1	11	82*	3	3	-8	104*
N#Cc1ccc(NC(=S)Nc2ccccc2)cc1	13	90*	1	-4	-11	92*
CCOC(=O)c1cnc(SCC(=O)Nc2ccc(NC(C)=O)c(OC)c2)nc1N	-13	-1	0	-3	-7	.
